Inconclusive results are not listed. Active and inactive are the calls of the source. Calls come from the whole dose curve; as a rule, active = well fitted cell-killing curve with a large enough effect; inconclusive = small, poorly fitted or top-dose-only effect; inactive = no such curve, though single readings can be large or run the other way.

This experiment can be described thus: qHTS of pediatric cancer cell lines to identify multiple opportunities for drug repurposing: Primary screen for OHS-50 cells (AID 1347103). Note: nearly all actives have a fitted effect of over 40% in size. Particulars: OHS-50 osteosarcoma viability, CellTiter-Glo luminescence, 48 h; series mostly up to 57.3 µM. The source says:
Drug repurposing or repositioning has been offered as a strategy for drug development in oncology programs. This approach has special potential for childhood cancers and other rare or orphan diseases, where the expected return on new drug development has been a disincentive to pharmaceuticals.
In this project we exploit the poly-pharmacology of drugs to discover new indications via phenotypic screening of a panel of 19 well-characterized cell lines derived from solid tumors seen in children and adolescents. The goal is to identify approved drugs with previously unrecognized anticancer properties that has the potential to reveal new mechanisms and biological processes involved in carcinogenesis or drug resistance. We employed a titration-based paradigm (quantitative high-throughput screening or qHTS), where all compounds were tested at multiple concentrations for their effect on cell viability. Concentration-response curves (CRCs) were derived directly from the primary screen, and both potency and efficacy values were used to identify compounds with robust bioactivity profiles. We screened the NIH Chemical Genomics Center (NCGC) Pharmaceutical Collection (NPC) and Mechanism Interrogation Plate (MIPE) small molecule collections of approved and investigational compounds against these cell lines; and measured metabolically active cells after 48 hours of compound treatment as a proxy for cell viability.
Assay Submitter: Nathalia J. Martinez, National Center for Advancing Translational Sciences, National Institutes of Health, Rockville, MD, USA; email: natalia.martinez@nih.gov
[1] Shen, M et al. Quantitative high-throughput phenotypic screening of pediatric cancer cell lines identifies multiple opportunities for drug repurposing. Oncotarget 2017 Dec 19;9(4):4758-4772. PMID 29435139.
The cells were obtained from University of North Carolina (UNC), Pediatric Preclinical Testing Program (PPT), and Coriell Institute (CI).
qHTS cell viability assay:
Cells were assayed in growth media at a density of 500-1,000 cells/well. Five microliters of cells were dispensed into 1,536-well, white, solid-bottom, TC-treated plates (Greiner Bio One) using a multidrop dispenser and incubated at 37 degrees C, 5% CO2, under a humidified atmosphere for 5 hours. Twenty-three nanoliters of compounds and controls (neutral control DMSO or positive control bortezomib at final concentration of 2.3 µM) were subsequently transferred by Kalypsys pintool. For primary screens, the MIPE collection was tested at 11-point dilutions (final concentrations range from 0.78 nM to 46 µM) and the NPC collection at 8-point dilutions (final concentrations range from 0.59 nM to 46 µM). Compounds tested in follow-up screens were assayed at 11-point dilutions. Cells were incubated for 48 hours, followed by addition of 3 µL of CellTiter-Glo (Promega). After a 15 min incubation at room temperature, samples were analyzed for luminescence intensity using a ViewLux High-throughput CCD imager equipped with clear filters.
`CC(N)CCCC(C)(C)O` (stereo not given): the outcome was inactive.
The same measure, in the same setting: then `NS(=O)(=O)c1cc(-c2nn[nH]n2)c(NCc2cccs2)cc1Cl`, with “inactive”; and `CCOC(=O)[C@H](CCc1ccccc1)N[C@@H](C)C(=O)N1Cc2cc(OC)c(OC)cc2C[C@H]1C(=O)O`, with “inactive”.
As to `O=C1c2ccccc2S(=O)(=O)N1CCCCN1CCN(c2ncccn2)CC1`, the call was inactive.
The same measure, in the same setting: the value for `O=C(O)CNC(=O)c1ccccc1I` was “inactive”; that for `CC(=O)Nc1ccccc1` was “inactive”; that for `NC(=O)CC[C@@H](N)C(=O)O` was “inactive”.
On the same count and under the same terms, then `O=C(O)[C@@H]1[C@H]2C[C@H]3c4[nH]c5ccccc5c4CCN3C[C@@H]2CC[C@@H]1O`, with “inactive”; and `CCN(CC)CC1CCCCN1CC(=O)N1c2ccccc2C(=O)Nc2cccnc21` (stereo not given), with “inactive”; and `Cc1cccc(C)c1NC(=O)CC12CCCN1CCC2`, with “inactive”.
As for `CCCCCCCCCCOc1cc2c(=O)c(C(=O)OCC)c[nH]c2cc1OCC`, the activity change, negative = cytotoxic is -4.02% [at 6.18 µM] (inactive).
For the compound `O=C1C(c2[nH]c3ccccc3c2O)=Nc2ccccc21`, the call was inactive.
Same read-out and setting: the value for `CC(C)c1cc2c(cc1S(=O)(=O)O)[C@@]1(C)CCC[C@@](C)(C(=O)O)[C@@H]1CC2` was “inactive”; that for `CC(C)CCCC(C)CCCC(C)CCCCC(C)CCCC(C)CCCC(C)C` (stereo not given) was “inactive”; that for `O=C(O)Cc1ccc(CCNS(=O)(=O)c2ccc(Cl)cc2)cc1` was “inactive”.
On the same count and under the same terms, the value for `CC(=O)OC[C@H]1O[C@@](COC(C)=O)(O[C@H]2O[C@H](COC(C)=O)[C@@H](OC(C)=O)[C@H](OC(C)=O)[C@H]2OC(C)=O)[C@@H](OC(C)=O)[C@@H]1OC(C)=O` was “inactive”; that for `COc1ccc(NS(=O)(=O)c2ccc(N)cc2)nn1` was “inactive”; that for `CC(C)(C)C(=O)OCOC(=O)[C@@H]1N2C(=O)[C@@H](NC(=O)[C@H](N)c3ccccc3)[C@H]2SC1(C)C` was “inactive”.
The same measure, in the same setting: the value for `CC(=O)Nc1ccc(OCCOCCOc2ccc(NC(C)=O)cc2)cc1` was “inactive”; that for `O=C1c2ccccc2C(=O)C1c1ccc(Br)cc1` was “inactive”.
`CC(=O)N(CC(O)CO)c1c(I)c(C(=O)NCC(O)CO)c(I)c(C(=O)NCC(O)CO)c1I` (stereo not given): the compound was called inactive.
Same read-out and setting: the value for `CN[C@@H]1[C@@H](O)[C@@H](O[C@@H]2[C@H](O)[C@H](O[C@H]3OC(CN)=CC[C@H]3N)[C@@H](N)C[C@H]2N)OCC1(C)O` (stereo not given in full) was “inactive”; that for `O=C(/C=C/c1ccc(O)c(O)c1)O[C@@H]1C[C@@](OC(=O)/C=C/c2ccc(O)c(O)c2)(C(=O)O)C[C@@H](O)[C@@H]1O` was “inactive”.
Same read-out and setting: then `CC(=O)Nc1ccc(C(=O)O)cc1`, with “inactive”; and `C[C@]1(Cn2ccnn2)[C@H](C(=O)O)N2C(=O)C[C@H]2S1(=O)=O`, with “inactive”; and `CCOC(=O)[C@H](CCc1ccccc1)N[C@@H](C)C(=O)N1CCC[C@H]1C(=O)O`, with “inactive”.
Same read-out and setting: then `NC(=O)NS(=O)(=O)c1ccc(N)cc1`, with “inactive”.
As for `C=CCN1C[C@H](C(=O)N(CCCN(C)C)C(=O)NCC)C[C@@H]2c3cccc4[nH]cc(c34)C[C@H]21`, the outcome was inactive.
Same read-out and setting: then `CC(=O)Oc1cccc(C)c1`, with “inactive”; and `Cc1c(C(=O)NCCO)[n+](=O)c2ccccc2n1[O-]`, with “inactive”.
On the same count and under the same terms, then `NC(=O)CCCCC1CCSS1` (stereo not given), with “inactive”; and `O[C@@H]1CO[C@H]2[C@@H]1OC[C@@H]2O`, with “inactive”.
On the same count and under the same terms, then `CC1CCN(CCCC(=O)c2ccc(F)cc2)CC1`, with “inactive”.
With `Cc1cc(O)cc(C)c1Cl`, the outcome was inactive.
The same measure, in the same setting: the value for `CCCCCCCCCCCCCCCCCCO` was “inactive”; that for `CC(=O)Nc1cccc(O)c1` was “inactive”.
Same read-out and setting: then `O=C(Cn1ccnc1[N+](=O)[O-])NCc1ccccc1`, with “inactive”; and `Nc1c2c(nc3c1CCC3)CCCC2`, with “inactive”.
In the case of `C[N+](C)(C)CC[N+]1(C)Cc2c(Cl)c(Cl)c(Cl)c(Cl)c2C1`, the call was inactive.
On the same count and under the same terms, the value for `CC(=O)N[C@@H](CC(C)C)C(=O)O` was “inactive”.
